Shown are actives, neighbours in structure and some others; about 2% of the full set was active somewhere.
Rango complex inh = qHTS Assay for Inhibitors of Rango (Ran-regulated importin-beta cargo) - Importin beta complex formation | Importin subunit beta-1 (Homo sapiens), Q14974 | actives 0.031% (n = 340,000) | Rango CFP/YFP FRET sensor + importin beta, 45 min | Potency, µM (highest dose often 92.2 µM); calls by dose curve; note: nearly all actives have a fitted effect of over 15% in size
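FRET biosensor (snurportin 1 IBB flanked by EYFP and cerulean), 50 nM, with compound 5 min, then 0.125 microM importin beta in PBS, 1 mM DTT, 0.02% Tween-20, 0.1% BSA. CFP/YFP ratio read after 45 min at room temperature; pre-read flags interference.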
S-ASM inh = Inhibitors of Secretory Acid Sphingomyelinase (S-ASM): qHTS; Potency, µM (top dose mostly 57.5 µM), actives largely listed as inhibitors; AID 504937, 2011; Sphingomyelin phosphodiesterase (Homo sapiens), P17405; actives 0.006% (n = 340,000); placental ASM, HMU-PC fluorogenic substrate, 60 min
Target sequence (P17405 47-631 limits assumed): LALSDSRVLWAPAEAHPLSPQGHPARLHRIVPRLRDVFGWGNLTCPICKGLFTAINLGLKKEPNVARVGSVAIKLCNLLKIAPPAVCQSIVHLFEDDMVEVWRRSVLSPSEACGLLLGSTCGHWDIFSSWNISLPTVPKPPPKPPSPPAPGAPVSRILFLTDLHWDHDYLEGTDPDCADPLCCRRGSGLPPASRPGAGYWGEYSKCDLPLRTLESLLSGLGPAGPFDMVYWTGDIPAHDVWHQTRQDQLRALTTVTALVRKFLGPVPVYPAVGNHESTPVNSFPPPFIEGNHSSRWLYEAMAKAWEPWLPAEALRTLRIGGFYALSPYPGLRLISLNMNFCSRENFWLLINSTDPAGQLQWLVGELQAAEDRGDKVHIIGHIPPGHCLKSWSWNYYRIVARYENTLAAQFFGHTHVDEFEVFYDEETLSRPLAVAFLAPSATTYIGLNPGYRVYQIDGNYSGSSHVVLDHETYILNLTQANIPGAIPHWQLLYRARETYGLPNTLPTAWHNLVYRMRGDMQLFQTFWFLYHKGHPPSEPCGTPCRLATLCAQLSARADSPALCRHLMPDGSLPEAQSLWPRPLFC
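Fluorogenic HMU-PC substrate (9 uM final) is turned over by placental ASM in 60 min at 37 C after a 10 min compound preincubation. Reaction ended by alkaline stop (pH 10), with fluorescence read at 386/447 nm.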
Abeta rescue = qHTS for compounds that reverse cellular toxicity of Amyloid beta (A-beta) peptide in yeast: Primary Screen; actives 0.063% (n = 410,000); Potency, µM (doses to about 46.1 µM), usual class: activators; AID 1347071, 2019; yeast expressing A-beta42, growth rescue, OD600, 48 h; response scale: 0% DMSO, 100% iron-clioquinol control; note: nearly all actives have a fitted effect of over 55% in size
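Yeast A-beta toxicity model in growth medium with pinned compounds, 48 h at 30 C; growth read as absorbance at 600 nm. Normalized to FeCl3/clioquinol equimolar mix (positive) and DMSO (negative).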
TDP43 rescue = qHTS of TDP-43 Inhibitors. Potency, µM (doses to about 46.1 µM), actives largely listed as activators. TDP-43 expressing yeast growth rescue, BacTiter-Glo, 24 h. actives 1.8% (n = 410,000); note: nearly all actives have a fitted effect of over 50% in size
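Luminescence from BacTiter-Glo reports growth of TDP-43-expressing yeast after 24 hr at 30 deg C with compound. Cells were raffinose-pregrown to mid-log, then seeded in galactose medium at OD600=0.02.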
aSyn rescue = qHTS of alpha-syn Inhibitors; Yeast expressing alpha-synuclein, growth rescue, BacTiter-Glo, 24 h; Potency, µM (titrated, usually from 46.1 µM), most hits filed as activators; actives 0.14% (n = 370,000); note: nearly all actives have a fitted effect of over 65% in size
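Rescue of yeast growth: cells expressing toxic alpha-synuclein, induced in galactose at OD600 0.02, incubated with compound 24 h at 30 C. ATP luminescence quantified growth; inhibitors of toxicity appear as activators.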
Rango release inh = qHTS Assay for Inhibitors of RanGTP induced Rango (Ran-regulated importin-beta cargo) - Importin beta complex dissociation; Snurportin-1 (Homo sapiens) + GTP-binding nuclear protein Ran (Homo sapiens) + Importin …; Biochemical FRET Rango-importin beta, RanGTP-induced dissociation; Potency, µM (titrated, usually from 46.1 µM); actives 0.071% (n = 340,000); AID 540253, 2011; calls by dose curve; note: nearly all actives have a fitted effect of over 45% in size
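Two FRET readings bracket the reaction: one 5 min after compound meets Rango–importin beta, another 45 min after RanGTP-RCC1 (0.6 uM Ran, 0.2 uM RCC1, 2 mM GTP) is added. Only the second defines inhibition.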
Numbers stand for hits; [ ] = remark or other dose. Unless noted, calls come from the whole dose curve; as a rule, active = well fitted curve in the direction sought with a large enough effect; inconclusive = small, poorly fitted or top-dose-only effect, or another doubt; inactive = no such curve, though single readings can be large; an effect the other way counts as inactive or inconclusive.

Results for CN(NC(=O)c1ccc(Cl)cc1)c1ncc(C(F)(F)F)cc1Cl ?
Rango complex inh: inactive; S-ASM inh: inactive; Abeta rescue: inactive; TDP43 rescue: inactive; aSyn rescue: inactive; Rango release inh: inactive

How did O=C(Nc1ccc(Nc2ccccc2)cc1)c1c(Cl)cccc1Cl do in these assays?
Rango complex inh: inactive; S-ASM inh: inactive; Abeta rescue: inactive; TDP43 rescue: 11µM; aSyn rescue: inactive; Rango release inh: inactive

Results for CCc1c(-c2ccccc2F)ncn1Cc1cccc(-c2ccccc2)c1 ?
Abeta rescue: inactive; TDP43 rescue: 20µM; aSyn rescue: inactive

How did CC(=O)c1cccc(NC(=O)C2C3C=CC(C4CC34)C2C(=O)O)c1 (stereo not given) do in these assays?
Rango complex inh: inactive; S-ASM inh: inactive; Abeta rescue: inconclusive; TDP43 rescue: 22.4µM; aSyn rescue: inactive; Rango release inh: inactive

What do the screens show for `O=S(=O)(c1ccccc1)c1nc(NCc2ccccc2)sc1Cl`?
Rango complex inh: inactive; S-ASM inh: inconclusive; Abeta rescue: inactive; TDP43 rescue: 20µM; aSyn rescue: inactive; Rango release inh: inactive

What do the screens show for `O=C(Nc1ccc([N+](=O)[O-])c(NC(=O)C2CCCO2)c1)C1CCCO1` (stereo not given)?
Rango complex inh: inactive; S-ASM inh: inactive; Abeta rescue: inactive; TDP43 rescue: inactive; aSyn rescue: inactive; Rango release inh: inactive

How did Cc1ccc(S(=O)(=O)c2cn(Cc3ccccc3Cl)c3ccc(F)cc3c2=O)cc1 do in these assays?
Abeta rescue: inactive; TDP43 rescue: inactive

How did Cc1ccc(C2OC(=O)c3ccccc32)cc1 (stereo not given) do in these assays?
Rango complex inh: inactive; S-ASM inh: inactive; Abeta rescue: inactive; TDP43 rescue: 35µM; aSyn rescue: inactive; Rango release inh: inactive

Results for O=C(OC1CCOC1=O)c1cc(-c2ccc(Br)cc2)nc2ccccc12 (stereo not given) ?
Rango complex inh: inactive; S-ASM inh: inactive; Abeta rescue: inactive; TDP43 rescue: inactive; aSyn rescue: inactive; Rango release inh: inactive

How did O=C(CSc1nc2c(sc3ccccc32)c(=O)n1CCCC(=O)NC1CCCC1)Nc1ccc(F)cc1 do in these assays?
Abeta rescue: inactive; TDP43 rescue: inactive

Results for O=C(N/N=C1\CC2CC=CC12)c1ccc(Br)cc1 (stereo not given) ?
Rango complex inh: inactive; S-ASM inh: inactive; Abeta rescue: inactive; TDP43 rescue: inactive; aSyn rescue: inactive; Rango release inh: inactive

Results for CCOC(=O)Cc1c(-c2cccc(Br)c2)nc2c3ccccc3ccn12 ?
Abeta rescue: inactive; TDP43 rescue: 22µM; aSyn rescue: inactive

What do the screens show for `COc1ccc(-c2nn3c(C4CCCCC4)nnc3s2)cc1OC`?
Rango complex inh: inactive; S-ASM inh: inactive; Abeta rescue: inactive; TDP43 rescue: 20µM; aSyn rescue: inactive; Rango release inh: inactive

What do the screens show for `CCOC(=O)C1CC(c2ccc(Cl)cc2)=NNC1=O` (stereo not given)?
Rango complex inh: inactive; S-ASM inh: inactive; Abeta rescue: inactive; TDP43 rescue: inactive; aSyn rescue: inactive; Rango release inh: inactive

Results for O=C(CCSCc1ccccc1F)N1CCN(c2ccc(F)cc2)CC1 ?
Abeta rescue: inactive; TDP43 rescue: 11.2µM

Results for Cc1ccc(NC(=O)c2sc3nc[nH]c(=O)c3c2C)cc1C ?
Abeta rescue: inactive; TDP43 rescue: inactive

Results for CC1=CC2=NC(=O)/C(=C\c3cccn3CCOc3ccccc3C)C(=N)N2O1 ?
Rango complex inh: inconclusive; S-ASM inh: inactive; Abeta rescue: inconclusive; TDP43 rescue: 20µM; aSyn rescue: inactive; Rango release inh: inactive

How did Cn1ccc2c(-c3ccc4[nH]ccc4c3)cc3c(c21)C1CCC3O1 (stereo not given) do in these assays?
Abeta rescue: inactive; TDP43 rescue: 15.8µM; aSyn rescue: inactive

How did N#Cc1cnn2c(-c3ccccc3)ccnc12 do in these assays?
Rango complex inh: inactive; S-ASM inh: inactive; Abeta rescue: inactive; TDP43 rescue: inactive; aSyn rescue: inactive; Rango release inh: inactive

Results for CC(O/N=C(\N)c1ccccc1)C(=O)Nc1cccc(C(F)(F)F)c1 (stereo not given) ?
Rango complex inh: inactive; S-ASM inh: inactive; Abeta rescue: inactive; TDP43 rescue: 12.6µM; aSyn rescue: inactive; Rango release inh: inactive

What do the screens show for `COc1ccccc1CC(=O)NC1CCCCCC1`?
Rango complex inh: inactive; S-ASM inh: inactive; Abeta rescue: inactive; TDP43 rescue: inactive; aSyn rescue: inactive; Rango release inh: inactive

Results for COc1cc(NC(=O)C(c2ccccc2)c2ccccc2)c(C(=O)O)cc1OC ?
Rango complex inh: inactive; S-ASM inh: inactive; Abeta rescue: inactive; TDP43 rescue: 22.4µM; aSyn rescue: inactive; Rango release inh: inactive

What do the screens show for `CCCN1C(=O)C(O)(CC(=O)c2ccc(CC)cc2)c2ccccc21` (stereo not given)?
Abeta rescue: inactive; TDP43 rescue: inactive

What do the screens show for `Cc1cc(C)c(NC(=O)/C=C\C(=O)O)c([N+](=O)[O-])c1`?
Rango complex inh: inactive; S-ASM inh: inactive; Abeta rescue: inactive; TDP43 rescue: 16µM; aSyn rescue: inactive; Rango release inh: inactive

What do the screens show for `COc1cc(OC)c(/C=C/c2ccc3ccccc3[n+]2C)c(OC)c1`?
aSyn rescue: inactive

How did O=C(NC1CCCC1)c1cnn(-c2ccc(F)cc2F)c1C1CCNCC1 do in these assays?
Abeta rescue: inactive; TDP43 rescue: inactive; aSyn rescue: inactive

What do the screens show for `Cc1cc(Br)c(OCc2ccc(C(=O)N/N=C3\CC4CC=CC34)cc2)c(Br)c1` (stereo not given)?
Rango complex inh: inactive; S-ASM inh: inactive; Abeta rescue: inactive; TDP43 rescue: 25.1µM; aSyn rescue: inactive; Rango release inh: inactive

Results for CCOc1ccc(OCCN2C(=O)NC3(CCCc4ccccc43)C2=O)cc1 (stereo not given) ?
Rango complex inh: inactive; S-ASM inh: inactive; Abeta rescue: inactive; TDP43 rescue: 35.5µM; aSyn rescue: inactive; Rango release inh: inactive

Results for CCOC(=O)c1ccccc1NC(=O)Cn1c(=O)n(CCC(=O)N2CCc3ccccc3C2)c(=O)c2ccccc21 ?
Abeta rescue: inactive; TDP43 rescue: 35.5µM

Bioassay records as filed in PubChem.
